Measured values from the supplement of paper PMC13380429.

Each compound was assayed on Vero E6 infected with SARS-CoV-2 (assay: inhibition of SARS-CoV-2 cytopathic effect; higher = more antiviral protection, active = above 15). Conditions: 8.33 nM; 48 h.
In the case of CC(C)n1nc(C#Cc2ccccc2)c2c(N)ncnc21, the “inhibition of SARS-CoV-2 cytopathic effect” value (“inhibition” for short) is reported as -1.43% (inactive).
For Nc1ccc([As](=O)(O)O)cc1 [arsanilic-acid], the “inhibition” value was 1.05% (inactive).
With Nc1ccc(C(=O)NCC(=O)O)cc1 [4-aminohippuric-acid] the “inhibition” value was -0.24% (inactive).
CC(C)[C@@H](C(=O)Nc1nccs1)c1ccc(Cl)cc1 was tested, and the “inhibition” value was 0.66% (inactive).
For NC(=O)[C@H]1CCS[C@@H]2C[C@]3(CCCN3C(=O)Cc3ccc(NC(=O)COc4ccc(Cl)cc4Cl)cc3)C(=O)N12, the “inhibition” value was 0.01% (inactive).
In the case of CN1CCC(Nc2ncc3ncnc(Nc4ccc(F)c(Cl)c4)c3n2)CC1, the “inhibition” value is reported as 1.23% (inactive).
With CCCCc1nc(Cl)c(CO)n1Cc1ccc(-c2ccccc2-c2nnn[nH]2)cc1 [losartan] the “inhibition” value was 1.87% (inactive).
For O=C(O)Cc1cccc(OCCCN(Cc2cccc(C(F)(F)F)c2Cl)CC(c2ccccc2)c2ccccc2)c1, the “inhibition” value was 0.75% (inactive).
In the case of CC(C)C[C@H](NC(=O)CNC(=O)c1cc(Cl)ccc1Cl)B(O)O [ixazomib], the “inhibition” value is reported as 2.02% (inactive).
For C[C@@H](C(=O)O)c1ccc(-c2ccccc2)c(F)c1 (racemic) [flurbiprofen-(+/-)], the “inhibition” value was 0.72% (inactive).
With CC(=O)SC[C@@H](C)C(=O)N1CCC[C@H]1C(=O)N[C@@H](Cc1ccccc1)C(=O)O [alacepril] the “inhibition” value was 0.59% (inactive).
For N[C@@H](C(=O)N[C@@H]1C(=O)N2C(C(=O)O)=C(Cl)CS[C@H]12)c1ccccc1 [cefaclor], the “inhibition” value was -5.19% (inactive).
With CC1(C)Cc2c(-c3ccccc3)c(-c3ccc(Cl)cc3)c(CC(=O)O)n2C1 [licofelone] the “inhibition” value was 2.92% (inactive).
With Oc1ccc(C2CNCCc3c2cc(O)c(O)c3Cl)cc1 (stereo not given) [fenoldopam] the “inhibition” value was 1.3% (inactive).
In the case of FC(F)(F)c1cccc(-c2noc(-c3cc(-c4ccccc4)c(C(F)(F)F)s3)n2)c1, the “inhibition” value is reported as 0.95% (inactive).
In the case of CC[C@@H](c1ccc(F)c(F)c1)n1c(C(=O)OC)c(-c2ccno2)[nH]c1=S, the “inhibition” value is reported as 2.77% (inactive).
For CC1(C)S[C@@H]2[C@H](NC(=O)Cc3ccccc3)C(=O)N2[C@H]1C(=O)O [benzylpenicillin], the “inhibition” value was -1.58% (inactive).
With Nc1ccc(S(=O)(=O)Nc2ccc(Cl)nn2)cc1 [sulfachlorpyridazine] the “inhibition” value was -0.21% (inactive).
With O=C(/C=C/c1ccc(O)c(O)c1)c1ccc(O)cc1O [butein] the “inhibition” value was 0.3% (inactive).
For CC(C(=O)O)c1ccc(CC2CCCC2=O)cc1 (stereo not given) [loxoprofen], the “inhibition” value was 3.24% (inactive).
With Cc1cc(O)c(C(=O)N[C@@H](C(=O)N[C@@H]2C(=O)N3C(C(=O)O)=C(CSc4nnnn4C)CS[C@H]23)c2ccc(O)cc2)cn1 [cefpiramide] the “inhibition” value was -0.72% (inactive).
CCCCNC(=O)[C@@H]1Cc2ccccc2N1C(=O)[C@@H](N)CC [butabindide] was tested, and the “inhibition” value was 1.33% (inactive).
In the case of C=CCN1CCCC1CNC(=O)c1cc2nn[nH]c2cc1OC (stereo not given) [alizapride], the “inhibition” value is reported as 1.78% (inactive).
O=Nc1c(-c2c(O)[nH]c3cc(Br)ccc23)[nH]c2ccccc12 [GSK-3-inhibitor-IX] was tested, and the “inhibition” value was 0.68% (inactive).
In the case of Cc1onc(-c2ccccc2)c1C(=O)N[C@@H]1C(=O)N2[C@@H]1SC(C)(C)[C@@H]2C(=O)O [oxacillin], the “inhibition” value is reported as 1.54% (inactive).
For CC(=C(CCOC(=O)C(C)C)SSC(CCOC(=O)C(C)C)=C(C)N(C=O)Cc1cnc(C)nc1N)N(C=O)Cc1cnc(C)nc1N (stereo in doubt) [sulbutiamine], the “inhibition” value was 2.05% (inactive).
c1ccc2c(c1)Sc1ccccc1N2C[C@H]1CN2CCC1CC2 [levomequitazine] was tested, and the “inhibition” value was -6.41% (inactive).
In the case of CCCC(=O)Nc1cccc(NC(=O)c2ccccc2Br)c1, the “inhibition” value is reported as 1.45% (inactive).
C[C@@H]1COC(Nc2ccc3ncnc(Nc4ccc(OCc5nccs5)c(Cl)c4)c3c2)=N1 was tested, and the “inhibition” value was 1.86% (inactive).
With CNC(=O)c1ccc(-c2cnc3ncc(Cc4ccc5ncccc5c4)n3n2)cc1F the “inhibition” value was -1.02% (inactive).
O=C(O)/C=C\c1c[nH]cn1 [cis-Urocanic acid] was tested, and the “inhibition” value was -1.24% (inactive).
CCC(=O)O[C@@H](O[P@@](=O)(CCCCc1ccccc1)CC(=O)N1C[C@H](C2CCCCC2)C[C@H]1C(=O)O)C(C)C [fosinopril] was tested, and the “inhibition” value was 0.8% (inactive).
In the case of O=C(O)C(=O)c1cn(Cc2ccccc2)c2ccc(-c3ccc(OC(F)(F)F)cc3)cc12 [tiplaxtinin], the “inhibition” value is reported as 2.56% (inactive).
For NC[C@H](O)c1ccc(O)c(O)c1 [norepinephrine], the “inhibition” value was -0.56% (inactive).
With C1CCN2C[C@@H]3C[C@@H](CN4CCCC[C@@H]34)[C@H]2C1 [sparteine-sulfate] the “inhibition” value was 4.17% (inactive).
COc1ccc2c3c1O[C@H]1C[C@@H](O)C=C[C@@]31CCN(C)C2 [galantamine] was tested, and the “inhibition” value was 3.15% (inactive).
In the case of c1ccc(CC2=NCCN2)cc1 [tolazoline], the “inhibition” value is reported as 0.92% (inactive).
For CC(C)(C)OC(=O)N[C@H]1CCCCC/C=C\[C@@H]2C[C@@]2(C(=O)NS(=O)(=O)C2CC2)NC(=O)[C@@H]2C[C@@H](OC(=O)N3Cc4cccc(F)c4C3)CN2C1=O [danoprevir], the “inhibition” value was 1.4% (inactive).
CN(C)CCN1C(=O)c2cccc3cc(NC(N)=O)cc(c23)C1=O [unbs-5162] was tested, and the “inhibition” value was 4.76% (inactive).
For CC(C)(COP(=O)(O)OP(=O)(O)OC[C@H]1O[C@@H](n2cnc3c(N)ncnc32)[C@H](O)[C@@H]1OP(=O)(O)O)[C@@H](O)C(=O)NCCC(=O)NCCS [coenzyme-A], the “inhibition” value was 0.97% (inactive).
